Measurements: PubChem BioAssay (NCI)
Where “and” joins values, the source holds several entries; their conditions need not be identical. Identical values can stand only once. This is part of a sample that, as a whole, favours compounds with a hit. Of some 83,000 tested, about 20% had one in any assay.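 In brief: 96-well plates, 48 h treatment, single concentration, percent growth endpoint.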 Calls of active or inactive are those of the source. Rule for the calls: active = growth percent below 10; inactive = the rest.

Tested on: HL-60(TB) leukemia
Assay: NCI-60 one-dose screen, 48 h (100 = growth as untreated, 0 = no growth, -100 = all killed)
Conditions: 10 µM unless noted

| Compound | growth |
| --- | --- |
| O=C(O)c1ccccc1Cc1ccc(F)c2ccccc12 | 98.1% (inactive) and 91.1% (inactive) |
| ClCCn1cnc2c(SCc3ccccc3Cl)ncnc21 | 8.38% (active) |
| O=C(c1ccccc1)c1ccc(Cl)c([N+](=O)[O-])c1 | 40.8% (inactive) |
| CCCCCCCCCCCC[N+]1(CCCCCCCCCCCC)CCCC(C)C1 (centres undefined) | -79.5% (active) |
| C/C(=N\NC(=O)c1sc(=S)n(C)c1N)c1cc2ccccc2o1 | 26.6% (inactive) |
| COc1ccc(-c2nnc(COc3ccc(NC(=O)Nc4ccc(Cl)c(C(F)(F)F)c4)cc3F)o2)cc1 | -18.5% (active) |
| CCCCN(CCCC)c1ccc(C(=O)O)cc1 | 104% (inactive) |
| CCN(CC)CCCCCCNc1ccnc2cc(Cl)ccc12 | 103% (inactive) |
| CN1CCN(C2CCN(C(=O)Nc3cc(Oc4ccc(NC(=O)C5(C(=O)Nc6ccc(F)cc6)CC5)c(F)c4)ccn3)CC2)CC1 | -44.7% (active) and 121% (inactive) |
| O=C(CCC(C(=O)c1ccccc1)c1ccccc1)c1ccccc1 (centres undefined) | 28.1% (inactive) |
| CCOC(=O)c1cn2ncnc(Oc3ccc(NC(=O)NC4CCCCC4)c(Cl)c3)c2c1C | 70.9% (inactive) |
| CCCNc1nc(SC)nc(-c2cccc(N)c2)c1C#N | 98.9% (inactive) |
| C=CCn1c(SCC(=O)Nc2ccc(C(=O)/C=C/c3ccc(Cl)cc3)cc2)nnc1-c1cc(-c2ccc(S(N)(=O)=O)cc2)nc2ccccc12 | 75.7% (inactive) |
| COc1ccc2nc3ccc(OC)cc3c(SCCCN)c2c1 | 50.2% (inactive) |
| N/N=C(\C(=N\N)c1ccccc1)c1ccccc1 | 84.7% (inactive) |
| NC(CSSCC(N)C(=O)O)C(=O)O (centres undefined) | -12.8% (active) |
| O=C(Nc1ccc([N+](=O)[O-])cc1Cl)c1cc(Cl)ccc1O | -30.7% (active) and -30.9% (active) |
| C=CC(=O)Nc1cccc(-c2nc(SC)nc(Nc3ccccc3OC)c2C#N)c1 | 14.1% (inactive) |
| COc1cc(/C=N/NC(=O)c2ccccc2Nc2cccc(C(F)(F)F)c2)ccc1O | 26.9% (inactive) |
| O=S(=O)(Nc1cc(Br)c(O)c2ccccc12)c1ccc(F)cc1 | -26.9% (active) |

| Compound | growth |
| --- | --- |
| CNC(=O)Cc1nc(-c2cccc(NS(=O)(=O)c3c(F)cccc3F)c2F)c(-c2ccnc(Nc3ccccc3)n2)s1 | 57.8% (inactive) |
| COc1ccc(-c2nocc2-c2cccs2)cc1 | 115% (inactive) |
| O=S(=O)(Nc1ncccn1)c1ccc(NC2Nc3nc4ccccc4nc3S2)cc1 (centres undefined) | 101% (inactive) |
| COc1ccc(OC)c(-c2c(C#N)c(-c3cccs3)nc3c2c(-c2ccccc2)nn3-c2ccccc2)c1 | 107% (inactive) |
| CC12CCCCC1C(C(N)=O)C(=O)O2 (centres undefined) | 102% (inactive) |
| CC(=O)OC1CC2C(C)(C)OC3CC(=O)OCC32C2CCC3(C)C(=CCC3c3ccoc3)C12C (centres undefined) | 116% (inactive) |
| Cc1ccc(N(CC2=NCCN2)c2cccc(O)c2)cc1 | 105% (inactive) |
| C#Cc1c2c(c(OC)c3c1OCO3)[C@H]([C@H]1OC(=O)c3c1ccc(OC)c3OC)N(C)CC2 | 72.5% (inactive) |
| O=C(O)c1ccc(-n2cc(/C=N/Nc3ccc(F)cc3)c(-c3cc4ccccc4oc3=O)n2)cc1 | 6.08% (active) |
| CCOC(=O)c1cc(C(=O)c2cc(OC)c(OC)c(OC)c2)n2ccc(-c3ccncc3)cc12 | 65% (inactive) |
| CNC(=O)c1ccc(Nc2ncc(C(F)(F)F)c(NCc3nccnc3N(C)S(C)(=O)=O)n2)cc1 | -32.1% (active) |
| CN(C)c1ccc(N=Nc2ccccn2)c(O)c1 | -36.3% (active) |
| OC(CNC1CCCC1)Cn1c2ccccc2c2ccccc21 (centres undefined) | -47.3% (active) |
| O=C1CCCN1C(O)CCN(Cc1ccccc1)Cc1ccc(Cl)cc1 (centres undefined) | 96.4% (inactive) |
| COc1ccc2c(O)c(/C=C3\N=Nc4ccccc43)oc2c1C[C@@H]1CCNC[C@H]1F | 61% (inactive) |
| O=[N+]([O-])c1cc(S(=O)(=O)c2ccc(F)c([N+](=O)[O-])c2)ccc1F | 59.9% (inactive) |
| COc1ccc(-c2oncc2-c2cc(OC)c3c(c2)OCO3)cc1 | -6.72% (active) |
| ClC1(Cl)C2CCCCCCC21 (centres undefined) | 106% (inactive) |
| CC(=O)Cc1nsc(NC(=O)c2cc(-c3cc(Cl)cc(Cl)c3)oc2C)n1 | 96.5% (inactive) |
